Among the data in PubChem BioAssay AID1851 (National Center for Advancing Translational Sciences (NCATS), 2009) are AC50 and activity, negative = inhibition values, retold here.

Among all 16,000 compounds or so, about 5,800 (36%) were called active. Not shown: some 23% with an inconclusive outcome. Some of the results follow. A number with no mark means an inactive call. Calls follow the shape of the dose curve; as a rule, active = well fitted curve in the direction sought with a large enough effect; inconclusive = small, poorly fitted or top-dose-only effect, or effect the other way; inactive = no such curve, though single readings can be large or run the other way.
% is scaled to controls: 0 for no effect and ±100 for the full control effect.

Cytochrome P450 2C19 (Homo sapiens), sequence (P33261 whole entry, looked up): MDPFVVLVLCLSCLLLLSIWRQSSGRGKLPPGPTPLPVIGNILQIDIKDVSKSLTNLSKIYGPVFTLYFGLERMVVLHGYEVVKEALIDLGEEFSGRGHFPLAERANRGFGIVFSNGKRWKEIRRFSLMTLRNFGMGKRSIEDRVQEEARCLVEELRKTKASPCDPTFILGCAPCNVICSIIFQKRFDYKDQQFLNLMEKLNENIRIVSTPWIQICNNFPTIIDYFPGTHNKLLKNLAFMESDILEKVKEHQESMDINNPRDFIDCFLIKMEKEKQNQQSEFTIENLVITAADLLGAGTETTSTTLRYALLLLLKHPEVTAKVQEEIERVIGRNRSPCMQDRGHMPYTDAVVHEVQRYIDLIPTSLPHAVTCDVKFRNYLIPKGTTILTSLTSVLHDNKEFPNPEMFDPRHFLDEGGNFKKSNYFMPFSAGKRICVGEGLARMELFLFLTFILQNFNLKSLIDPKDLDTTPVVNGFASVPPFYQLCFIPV

This test addresses Cytochrome P450 2C19 (Homo sapiens) (UniProt P33261). Description: Cytochrome panel assay with activity outcomes. The note with it: recombinant CYP, pro-luciferin dealkylation, luminescence, p450-cyp2c19; series mostly up to 57.1 µM.
With `COc1ccc(C(=O)N2CCCCC2)cc1S(=O)(=O)Nc1ccccc1`, the AC50 result was “inactive”.
On the same count and under the same terms, as for `Cc1ccccc1[C@@H](OCCN(C)C)c1ccccc1`, the entry is “inactive”.
Take `COc1ccc(/C=N\NC(=O)O)cc1`: the activity, negative = inhibition is 11% [at 11.4 µM].
Turning to `COc1ccc2c(Cl)c(C(=O)NCCCn3ccnc3)sc2c1Cl`, the AC50 was 794 nM (active).
Regarding `COC(=O)CCC(=O)NNC(=O)c1ccc(Br)cc1`, the AC50 result is “inactive”.
Turning to `O=C(CSc1nc2ccccc2[nH]1)Nc1c(F)cccc1F`, the AC50 is 8910 nM (active).
Take `CN(C)C(=O)c1ccc(-c2cc(NCc3cccnc3)ncn2)cc1`: the AC50 result is “inactive”.
As for `O=C(O)c1ccc(Nc2ccnc3cc(Cl)ccc23)cc1O`, the activity, negative = inhibition is -17.2% [at 11.4 µM].
As for `CCOc1ccccc1C1C(C#N)=C(N)Oc2n[nH]c(CC)c21` (stereo not drawn), the AC50 is 6310 nM (active).
Still for that read-out and setting: as for `COc1ccc(O[C@H]2C=C[C@@H](c3ccccc3)O[C@H]2COC(=O)CC/C(C)=N\OC[C@@H](O)[C@H]2O[C@H]3OC(C)(C)O[C@H]3[C@@H]2O)cc1`, the figure is 5.01 nM (active); as for `C=CCN1CCc2c(cc(O)c(O)c2Br)[C@H](c2ccccc2)C1`, “inactive”.
In the case of `COc1ccccc1CCn1c(=O)c(-c2cccc(Cl)c2)nc2cncnc21`, the concentration at half-maximal activity (AC50) was 251 nM (active).
On the same count and under the same terms, as for `CCc1cccc(NC(=O)CN(C)S(=O)(=O)c2cnc[nH]2)c1`, the figure is 447 nM (active).
In the case of `COc1ccc(-n2c(=O)c(C)nc3cnc(N4CCOCC4)nc32)cc1`, the AC50 result is “inactive”.
Still for that read-out and setting: as for `O=S(=O)(c1ccc(Cl)s1)N1CCc2ccccc2C1`, the figure is 708 nM (active).
As to `COc1cccc(-c2ccc3ncnc(N(C)Cc4ccco4)c3c2)c1`, the AC50 is 2000 nM (active).
In the case of `Cc1ccc(-c2cccc(OC(=O)c3ccccc3F)c2)cc1`, the AC50 was 2510 nM (active).
Regarding `O=C(O)/C(=C\c1ccncc1)c1cccc2ccccc12`, the AC50 was 2510 nM (active).
Consider `O=C(O)c1cc(C(=O)O)nc(C(=O)O)c1`, for which the activity, negative = inhibition was 3.49% [at 11.4 µM].
On to `O=S(=O)(c1ccc(Cl)cc1)c1cnc(-c2cccnc2)nc1-c1ccccc1`, for which the AC50 was 2820 nM (active).
Consider `CCOC(=O)CSc1nc2ccccc2c(=O)n1CC1CCC(C(=O)NCc2ccco2)CC1` (stereo not drawn), for which the AC50 is 7080 nM (active).
As to `Cc1cccc(C)c1-n1c(SCC(=O)NCc2ccco2)nc2ccccc2c1=O`, the AC50 was 4470 nM (active).
Same read-out and setting: as for `CN(C)c1ncc2nc(-c3cccs3)c(=O)n(Cc3cccs3)c2n1`, the entry is “inactive”; as for `O=c1[nH]c(=O)n([C@@H]2C[C@H](O)[C@H](CO)O2)cc1C(F)(F)F`, “inactive”.
On to `COC(=O)c1nc(NC(=O)c2ccccc2)n[nH]1`, for which the AC50 result was “inactive”.
On the same count and under the same terms, as for `Fc1ccc(C2CC(c3ccco3)=NN2c2ccccc2)cc1` (stereo not drawn), the figure is 2240 nM (active).
As to `COc1cccc(-c2ccc3ncnc(N(C)C)c3c2)c1`, the AC50 was 3160 nM (active).
The same measure, in the same setting: as for `Cc1cc(Cl)ccc1OCC(=O)N/N=C1\CCCc2ccccc21`, the entry is “inactive”; as for `O=C(c1[nH]o[n+](=O)c1C(=O)c1csc2ccccc12)c1csc2ccccc12`, 1000 nM (active).
Turning to `O=C(O)COc1c(Cl)cc(Cl)c2cccnc12`, the activity, negative = inhibition is 26% [at 11.4 µM].
On to `Fc1cc2nc(-c3ccncc3)[nH]c2cc1F`, for which the AC50 is 7080 nM (active).
On the same count and under the same terms, as for `COCCn1c(=O)c(-c2cc(F)cc(F)c2)nc2cncnc21`, the entry is “inactive”.
Take `Cc1ccc(S(=O)(=O)/N=C2/NC(=O)/C(=C/c3cccnc3)S2)cc1`: the AC50 was 2240 nM (active).
Still for that read-out and setting: as for `CCOC(=O)C1CCCN(C(=O)CCn2nc(-c3ccccc3)ccc2=O)C1` (stereo not drawn), the entry is “inactive”; as for `Oc1ccc(Cc2cc(Cl)cc(Cl)c2O)cc1Cl`, 1260 nM (active).
In the case of `O=C(O)/C=C\C(=O)Nc1ccc2c(c1)C(=O)c1cc(F)ccc1-2`, the activity, negative = inhibition was 28.8% [at 11.4 µM].
As to `CCOC(=O)C1=C(N)n2c(s/c(=C/c3ccccc3)c2=O)=C(C(=O)OCC)C1c1ccccc1` (stereo not drawn), the AC50 entry was “inactive”.
As to `Cc1cc(C)c2c(=O)[nH]c(SCC(=O)N(C)C)nc2n1`, the AC50 result was “inactive”.
On the same count and under the same terms, as for `COc1ccc(C2=CSC(/N=C/c3ccc(F)cc3)=NN2)cc1`, the figure is 17800 nM (active).
Still for that read-out and setting: as for `Cc1cc(O)c(C(C)C)cc1N=Cc1ccccc1O`, the figure is 398 nM (active); as for `CN(Cc1ccco1)c1ncnc2ccc(-c3ccc4c(c3)OCO4)cc12`, 631 nM (active); as for `CN(C/C=C\c1ccccc1)Cc1cccc2ccccc12`, 501 nM (active).
For `O=C(O)[C@@H]1CS[C@@]2(CCCN(Cc3ccccc3)C2)N1`, the activity, negative = inhibition is 7.34% [at 11.4 µM].
Turning to `C[N+]1(C)CCO[C@](O)(c2ccccc2)C1`, the activity, negative = inhibition is 42.8% [at 11.4 µM].
Take `CC(C)(C)NC[C@H](O)COc1cccc2c1CCCC2=O`: the AC50 result was “inactive”.
On the same count and under the same terms, as for `COC(=O)c1ccc(C23CC2(C(NP(=O)(c2ccccc2)c2ccccc2)c2ccccc2)C3)cc1` (stereo not drawn), the figure is 10000 nM (active).
The same measure, in the same setting: as for `CC1=NN(c2ccccc2)C(=O)C1`, the entry is “inactive”; as for `COc1ccccc1CNc1ncncc1-c1ccccc1Cl`, 1260 nM (active).
Still for that read-out and setting: as for `COc1ccc(Oc2ncc3nc(-c4ccc(F)cc4)c(=O)n(Cc4cccs4)c3n2)cc1`, the entry is “inactive”; as for `C/C(=N\NC(=O)COc1ccc([N+](=O)[O-])cc1)C(C)(C)C`, “inactive”.
In the case of `CCOC(=O)C1(N(CC)CC)Sc2cc(C)ccc2NC1=O` (stereo not drawn), the AC50 is 89.1 nM (active).
Same read-out and setting: as for `CC(=O)[C@@H]1CC[C@@H]2[C@@H]3C[C@H](C)C4=CC(=O)CC[C@@]4(C)[C@H]3[C@H](O)C[C@]21C`, the entry is “inactive”.
Turning to `COc1ccc(O[C@H]2C=C[C@@H](c3ccccc3)O[C@H]2CO/N=C(/C)CCC(=O)OC[C@@H]2O[C@H](c3ccccc3)C=C[C@@H]2Oc2ccc(OC)cc2)cc1`, the AC50 was 100 nM (active).
On the same count and under the same terms, as for `Cc1cccc(-c2nsc(SCC(=O)Nc3nccs3)n2)c1`, the figure is 1780 nM (active); as for `CCCn1c(C)nc2c(c1=O)c1nc3ccccc3nc1n2CCC1=CCCCC1`, 8910 nM (active).
Same read-out and setting: as for `O=C(O)COC(=O)Cc1ccccc1Nc1c(Cl)cccc1Cl`, the entry is “inactive”.
For the compound `Cc1ccc(SCc2nnc(NC(=O)c3ccccc3)s2)cc1`, the AC50 result is “inactive”.
As to `CC(=O)C1=C(NC(=O)c2ccc(F)cc2)CC2C1C2(C)C` (stereo not drawn), the AC50 was 3160 nM (active).
On the same count and under the same terms, as for `COC(=O)c1ccccc1NC(=O)CSc1nnc(C(CO)NC(=O)c2ccccc2Cl)n1C` (stereo not drawn), the entry is “inactive”; as for `CCCN1CCN(CCCNC(=O)Cn2nc(-c3ccc(C)cc3)ccc2=O)CC1`, “inactive”.
For `Cc1nc(CN2CCCCC2)c(O)c(=O)[nH]1`, the activity, negative = inhibition was -22.5% [at 11.4 µM].
On to `COc1ccc(CNc2ncncc2-c2ccccc2C)c(OC)c1`, for which the AC50 was 1580 nM (active).
On the same count and under the same terms, as for `CCSc1nnc(NC(=O)COc2ccc3ccccc3c2)s1`, the figure is 282 nM (active).
Still for that read-out and setting: as for `CC(/C=N/n1c(-c2cccnc2)n[nH]c1=S)=C\c1ccccc1`, the figure is 2820 nM (active); as for `CCCc1c(OCCCOc2ccc(OCC(=O)O)cc2)ccc(C(C)=O)c1O`, “inactive”.
Same read-out and setting: as for `COc1ccc(O[C@H]2C=C[C@@H](c3ccccc3)O[C@H]2CO/N=C\C[C@@H]2C=C[C@H](OC(C)=O)[C@H](COC(C)=O)O2)cc1`, the figure is 794 nM (active); as for `O=C(CSc1nc2ccccc2s1)NNC(=S)Nc1ccc(Br)cc1`, 2820 nM (active); as for `Cn1c(CNS(=O)(=O)c2ccc(Cl)cc2)n[nH]c1=S`, “inactive”.
Take `CN1CCCC[C@@H]1CCN1c2ccccc2Sc2ccc(S(C)=O)cc21` (stereo partly drawn): the AC50 entry was “inactive”.
Still for that read-out and setting: as for `O=C(NCCCN1CCc2ccccc2C1)Nc1ccc(Cl)cc1`, the figure is 15800 nM (active); as for `Nc1ncc(-c2ccccc2)n1CC1CCCO1` (stereo not drawn), 5620 nM (active).
The same measure, in the same setting: as for `COc1ccc(O[C@H]2C=C[C@@H](c3ccccc3)O[C@H]2COC(=O)CC/C(C)=N\O[C@@H](C)c2cc(-c3c(C)cc(C)cc3C)no2)cc1`, the figure is 100 nM (active).
The same measure, in the same setting: as for `NNc1nncc2ccccc12`, the entry is “inactive”.
Take `Cc1noc(C)c1-c1ccc2ncnc(NCc3ccccc3)c2c1`: the AC50 was 7940 nM (active).
Take `CO/N=C(\C)CCN1CCCCc2nc(C)c(C)cc21`: the activity, negative = inhibition is -22.3% [at 11.4 µM].
Still for that read-out and setting: as for `O=C(O)C[C@H](Cc1ccc2c(c1)OCO2)C(=O)O`, the figure is -29% [at 11.4 µM].
Consider `C=CC[C@@H]1C=C[C@@H](O/N=C\C[C@@H]2C=C[C@H](OC(C)=O)[C@H](COC(C)=O)O2)[C@@H](CO)O1`, for which the activity, negative = inhibition is 17.2% [at 11.4 µM].
Regarding `CN1CCN(c2ncc3ncc(=O)n(Cc4cccs4)c3n2)CC1`, the AC50 result was “inactive”.
For the compound `Cc1ccc(Nc2nc(-c3sc(NC(=O)c4cccc(Cl)c4)nc3C)cs2)cc1`, the AC50 is 1410 nM (active).
Take `CN(Cc1cccc2ccccc12)Cc1cccc2ccccc12`: the AC50 was 1580 nM (active).
For `CC(C)NC(=O)N1CC2(CCN(C(=O)c3cc(C(F)(F)F)cc(C(F)(F)F)c3)CC2)C1`, the AC50 result is “inactive”.
Turning to `Nc1cc(Cl)ccc1Oc1ccccc1`, the AC50 was 3980 nM (active).
As to `Nc1cc(C(=O)O)[nH]c(=O)n1`, the activity, negative = inhibition is 35.4% [at 11.4 µM].
For the compound `COc1ccc2c(c1)N(CC[C@H]1CCCCN1C)c1ccccc1S2`, the activity, negative = inhibition was -12% [at 11.4 µM].
For the compound `CC(=O)Nc1ccc(OC[C@@H](O)CNC(C)C)cc1`, the activity, negative = inhibition was 27.7% [at 25.6 µM].
As for `COc1cccc(C=NC=Nc2cccc(OC)c2)c1`, the AC50 result was “inactive”.
Same read-out and setting: as for `O=C(O)CC/C=C\CC[C@H]1[C@@H](N2CCCCC2)[C@@H](O)C[C@@H]1OCc1ccc(-c2ccccc2)cc1`, the entry is “inactive”.
The same measure, in the same setting: as for `Cc1ccc(C(=O)CN(C(=O)c2ccc(Cl)cc2)N2C(=O)c3ccccc3C2=O)cc1`, the figure is 15800 nM (active).
In the case of `N=c1nc(N)nc(N)n1-c1ccc(S(N)(=O)=O)cc1`, the activity, negative = inhibition was 36.5% [at 11.4 µM].
`Cc1cc(Cl)ccc1OCC(=O)Nc1nc(N)nc(N)n1`: the activity, negative = inhibition is 8.03% [at 11.4 µM].
As for `Cn1c(=O)oc2cc(S(=O)(=O)NCCC(=O)N3CC=C(c4ccccc4)CC3)ccc21`, the AC50 is 6310 nM (active).
On to `COc1ccccc1CN1CC[C@@]2(CCCN(C(C)=O)C2)C1`, for which the AC50 result is “inactive”.
Regarding `FC(F)(F)c1ccccc1-c1nccc(N2CCNCC2)n1`, the AC50 result is “inactive”.
On to `COc1ccccc1CCn1c(=O)c(-c2ccccc2)nc2cncnc21`, for which the AC50 is 631 nM (active).
`Cc1noc(C)c1-c1ccc2ncnc(NCc3cccnc3)c2c1`: the AC50 is 20 nM (active).
The same measure, in the same setting: as for `c1ccc(-c2ccccn2)nc1`, the entry is “inactive”; as for `CCN(CC)CC#CCC(C)(c1ccccc1)c1ccccc1`, 447 nM (active); as for `CCCNC(=S)Nc1ccc(Br)cc1`, 7940 nM (active).
